Measured values published in the supplement of paper PMC13380429.

What was measured:
[1] = system: Vero E6 infected with SARS-CoV-2; test: morphology score (similarity to uninfected cells); higher = more like uninfected cells; conditions: 24 h
[2] = system: Vero E6 infected with SARS-CoV-2; test: SARS-CoV-2 infection rate relative to infected DMSO; higher = more infection, active = 60 or less; conditions: 24 h

SMILES: C[C@]12COC(=O)C[C@@H]1CC[C@@H]1[C@@H]2CC[C@@]2(C)[C@H]1CC[C@]2(C)O [Oxandrolone] (10 µM)
- morphology score [1]: 0.0356
- SARS-CoV-2 infection rate [2]: 112% (inactive)

SMILES: NS(=O)(=O)c1cc(C(=O)O)c(NCc2ccco2)cc1Cl [furosemide] (10 µM)
- morphology score [1]: 0.0455
- SARS-CoV-2 infection rate [2]: 98% (inactive)

SMILES: COc1ccccc1N1CCN(CCCCNC(=O)c2ccc3ccccc3c2)CC1 (10 µM)
- morphology score [1]: -0.00528
- SARS-CoV-2 infection rate [2]: 94.5% (inactive)

SMILES: CNC(=O)c1cnn(-c2nc(N)c3ncn([C@@H]4O[C@H](CO)[C@@H](O)[C@H]4O)c3n2)c1 [regadenoson] (10 µM)
- morphology score [1]: -0.0309
- SARS-CoV-2 infection rate [2]: 111% (inactive)

SMILES: CCOC(CN1CCN(CC(C)C(=O)c2ccccc2)CC1)c1ccccc1 (stereo unspecified) [eprazinone] (10 µM)
- morphology score [1]: 0.35
- SARS-CoV-2 infection rate [2]: 96% (inactive)

SMILES: CCC(=O)O[C@@H]1CC(=O)O[C@H](C)C/C=C/C=C/[C@H](OC(C)=O)[C@H](C)C[C@H](CC=O)[C@H](O[C@@H]2O[C@H](C)[C@@H](O[C@H]3C[C@@](C)(OC(C)=O)[C@@H](OC(=O)CC)[C@H](C)O3)[C@H](N(C)C)[C@H]2O)[C@H]1OC [miocamycin] (10 µM)
- morphology score [1]: -0.0251
- SARS-CoV-2 infection rate [2]: 110% (inactive)

SMILES: c1ccc(C(NCCNC(c2ccccc2)c2ccccc2)c2ccccc2)cc1 (10 µM)
- morphology score [1]: 0.14
- SARS-CoV-2 infection rate [2]: 101% (inactive)

SMILES: Nc1nc2ccc(OC(F)(F)F)cc2s1 [riluzole] (10 µM)
- morphology score [1]: 0.188
- SARS-CoV-2 infection rate [2]: 105% (inactive)

SMILES: CCOc1ccccc1OC(c1ccccc1)C1CNCCO1 (stereo unspecified) [reboxetine] (10 µM)
- morphology score [1]: -0.0871
- SARS-CoV-2 infection rate [2]: 113% (inactive)

SMILES: O=C(Nc1ccccc1)N[C@H]1C[C@H](C(=O)O)Nc2cc(Cl)cc(Cl)c21 (10 µM)
- morphology score [1]: -0.146
- SARS-CoV-2 infection rate [2]: 106% (inactive)

SMILES: CCC(C)(Oc1ccc(C2(c3ccc(OC(C)(CC)C(=O)O)cc3)CCCCC2)cc1)C(=O)O (stereo unspecified) [clinofibrate] (10 µM)
- morphology score [1]: 0.0154
- SARS-CoV-2 infection rate [2]: 112% (inactive)

SMILES: O=C(Nc1ccc(O)cc1)c1ccccc1O [N-salicoylaminophenol] (10 µM)
- morphology score [1]: 0.168
- SARS-CoV-2 infection rate [2]: 102% (inactive)

SMILES: CC/C(=C(/CC)c1ccc(OP(=O)(O)O)cc1)c1ccc(OP(=O)(O)O)cc1 [fosfestrol] (10 µM)
- morphology score [1]: 0.11
- SARS-CoV-2 infection rate [2]: 96% (inactive)

SMILES: O=C1NC(=O)C(=Cc2ccc(-c3ccc(F)cc3)o2)S1 (stereo in doubt) (10 µM)
- morphology score [1]: 0.0111
- SARS-CoV-2 infection rate [2]: 112% (inactive)

SMILES: CN1CCCCC1Cn1cc(C(=O)c2cc([N+](=O)[O-])ccc2I)c2ccccc21 (stereo unspecified) (10 µM)
- morphology score [1]: 0.612
- SARS-CoV-2 infection rate [2]: 72.5% (inactive)

SMILES: O=C(NCCCN1CCCCCC1)C(c1ccccc1)C1CCCCC1 (stereo unspecified) (10 µM)
- morphology score [1]: 0.404
- SARS-CoV-2 infection rate [2]: 75.5% (inactive)

SMILES: CC(C)C[C@H](NC(=O)CNC(=O)c1cc(Cl)ccc1Cl)B(O)O [ixazomib] (0.833333 µM)
- morphology score [1]: -0.0337
- SARS-CoV-2 infection rate [2]: 93.5% (inactive)

SMILES: CN1Cc2c(C(=O)OC(C)(C)C)ncn2-c2ccsc2C1=O (10 µM)
- morphology score [1]: -0.00637
- SARS-CoV-2 infection rate [2]: 102% (inactive)

SMILES: CCN(CC)C(=O)c1ccc(C2=CC3(CCNCC3)Oc3cccc(O)c32)cc1 (10 µM)
- morphology score [1]: 0.006
- SARS-CoV-2 infection rate [2]: 122% (inactive)

SMILES: CCOC(=O)Nc1ccc2c(c1)N(C(=O)CN(C)C)c1ccccc1CC2 [tiracizine] (10 µM)
- morphology score [1]: -0.162
- SARS-CoV-2 infection rate [2]: 111% (inactive)

SMILES: CC(C)(C)C(=O)/C(=N/c1ccc(Cl)cc1)NNc1ccc(Cl)cc1 (10 µM)
- morphology score [1]: -0.145
- SARS-CoV-2 infection rate [2]: 114% (inactive)

SMILES: CN(C)CC/C=C1/c2ccccc2Sc2ccc(Cl)cc21 [chlorprothixene] (10 µM)
- morphology score [1]: 0.434
- SARS-CoV-2 infection rate [2]: 68.5% (inactive)

SMILES: CN[C@H](C(=O)N[C@H](C(=O)N(C)[C@H](/C=C(\C)C(=O)O)C(C)C)C(C)(C)C)C(C)(C)c1ccccc1 [taltobulin] (10 µM)
- morphology score [1]: -0.171
- SARS-CoV-2 infection rate [2]: 98% (inactive)

SMILES: O=C(O)[C@H](Cc1c[nH]c2ccccc12)N1C(=O)c2ccccc2C1=O (10 µM)
- morphology score [1]: -0.0791
- SARS-CoV-2 infection rate [2]: 115% (inactive)

SMILES: NCCC[C@H](N)C(=O)O [ornithine] (10 µM)
- morphology score [1]: 0.101
- SARS-CoV-2 infection rate [2]: 96.5% (inactive)

SMILES: O=C(Nc1cnccc1Cl)N1CCN(Cc2ccc3c(c2)OC(F)(F)O3)CC1 (10 µM)
- morphology score [1]: 0.0915
- SARS-CoV-2 infection rate [2]: 106% (inactive)

SMILES: COc1ccc2cc1Oc1ccc(cc1)C[C@H]1c3cc(c(OC)cc3CCN1C)Oc1c(OC)c(OC)cc3c1[C@H](C2)N(C)CC3 [tetrandrine] (10 µM)
- morphology score [1]: 0.509
- SARS-CoV-2 infection rate [2]: 12% (active)

SMILES: Cc1c(C(N)=O)cc([N+](=O)[O-])cc1[N+](=O)[O-] [dinitolmide] (10 µM)
- morphology score [1]: -0.0186
- SARS-CoV-2 infection rate [2]: 106% (inactive)
